In the library only some 19% were active in any assay of this set; here they are far more common.
HT1080 IDH1KD tx = qHTS for induction of synthetic lethality in tumor cells producing 2HG: qHTS for the HT-1080-IDH1KD cell line; 2% of 360,000 active; Potency, µM (top dose mostly 46.1 µM), usual class: cytotoxic; HT-1080 IDH1 knockdown viability, ATP luminescence, 48 h
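Using the IDH1-knockdown HT-1080 line run in the same batch and compound series as the NT line, viability after 48 h at 37 °C was determined by CellTiter-Glo luminescence and expressed as % activity.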
IL1B secr inh = qHTS for Inhibitors of Inflammasome Signaling: IL-1-beta AlphaLISA Primary Screen; 4.7% of 360,000 active; THP-1 LPS/ATP IL-1B secretion, AlphaLISA, 16 h; hits give low values; AID 743279, 2014; activity change, % at 57.5 µM; in the data active = activity change below about -50%; inconclusive = mostly about -30% to -49%
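THP-1 cells pretreated 1 hr with compounds (up to 57.5 uM final), then stimulated with LPS (250 ng/mL final) plus ATP (1.25 mM final); secreted IL-1B measured by AlphaLISA after 16 hr, decreased signal indicating inhibition.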
TDP1 cell CPT = qHTS for Inhibitors of human tyrosyl-DNA phosphodiesterase 1 (TDP1): qHTS in cells in presence of CPT; chicken DT40 Tdp1-/-;hTDP1 cells + 20 nM CPT, ATP luminescence, 48 h; Potency, µM (series often up to 46.2 µM), actives largely listed as inhibitors; 12% of 420,000 active; note: nearly all actives have a fitted effect of over 55% in size
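Cell growth measured by CellTiter-Glo luminescence after a minimum 48 h, 37 C compound exposure with 20 nM CPT in Tdp1-knockout DT40 cells stably expressing hTDP1, seeded 400/well; qHTS titration format.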
HT1080NT lethal = qHTS for induction of synthetic lethality in tumor cells producing 2HG: qHTS for the HT-1080-NT fibrosarcoma cell line | 1.6% of 360,000 active | AID 686970, 2013 | Potency, µM (series often up to 46.1 µM), most hits filed as cytotoxic | HT-1080-NT fibrosarcoma viability, CellTiter-Glo ATP luminescence, 48 h;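 note: NT is the 2HG producing partner of a matched IDH1 knockdown line; nearly all actives have a fitted effect of over 55% in size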
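Viability by CellTiter-Glo luminescence after 48 h compound exposure at 37C of HT-1080-NT cells (750/well, RPMI, 5% FBS). % activity scaled between DMSO wells and medium-only wells, then curve-fitted and categorized by curve class.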
TDP1 cell noCPT = qHTS for Inhibitors of human tyrosyl-DNA phosphodiesterase 1 (TDP1): qHTS in cells in absence of CPT | DT40 Tdp1-/- hTDP1 cells, no CPT, ATP luminescence, 48 h | Potency, µM (highest dose often 46.2 µM), most hits filed as inhibitors | 15% of 420,000 active | AID 686978, 2013; note: nearly all actives have a fitted effect of over 55% in size
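Seeded 400 DT40-hTDP1 cells/well (vehicle DMSO, no 20 nM CPT); pinned compounds; ≥48 hr at 37 °C; CellTiter-Glo luminescence as viability measure.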
Each line names hits and unclear results; the compound was inactive in the other large screens. Unless noted, calls come from the whole dose curve; as a rule, active = well fitted curve in the direction sought with a large enough effect; inconclusive = small, poorly fitted or top-dose-only effect, or another doubt; inactive = no such curve, though single readings can be large; an effect the other way counts as inactive or inconclusive.

CC(C)C[C@@H](CN(C)N=O)N(C[C@H](Cc1ccccc1)N(CCc1ccccc1)N=O)N=O	TDP1 cell CPT inconclusive, TDP1 cell noCPT 18µM
CCOc1ccc(OCCCC(=O)O)cc1	none
Cc1c(CN(C)C(=O)/C=C/c2ccc([N+](=O)[O-])cc2)cnn1C	TDP1 cell CPT 23µM, TDP1 cell noCPT inconclusive
Cc1cccc(NC(=O)c2cc(S(=O)(=O)N3CCc4ccccc43)cn2C)c1C	none
CCc1nnc(NC(=O)CSc2nc(-c3ccccc3)cc(-c3ccc(F)cc3)c2C#N)s1	TDP1 cell CPT 9.2µM, TDP1 cell noCPT inconclusive
COc1cc(NC(=O)CN2C(=O)C(c3ccccc3)=NC23CCCCCC3)cc(OC)c1	IL1B secr inh inconclusive
COc1cccc(NC(=O)CN(C)C(=O)CC2CCCCC2)c1	none
CCOC(=O)c1cccc(NC(=O)c2cc3ccccc3o2)c1	TDP1 cell CPT 8.2µM, TDP1 cell noCPT inconclusive
O=c1c2ccccc2nc(SCc2cccc(F)c2)n1Cc1ccco1	none
O=C(NCc1ccco1)c1cnn2c1NC(c1ccc(Br)cc1)CC2C(F)(F)F (stereo not given)	HT1080 IDH1KD tx inconclusive, TDP1 cell CPT 4.1µM, HT1080NT lethal inconclusive, TDP1 cell noCPT 4.1µM
COc1ccc2c(c1)c(=O)c(S(=O)(=O)c1ccc(C)cc1)cn2Cc1ccccc1C	TDP1 cell CPT inconclusive, TDP1 cell noCPT 18.4µM (no result: HT1080 IDH1KD tx, IL1B secr inh, HT1080NT lethal)
C=CCn1cc(C(=O)OCC)c(=O)c2cc(F)c(F)cc21	none
COc1ccc(C(CNC(=O)C(CC(C)C)NS(=O)(=O)c2ccc(C)cc2)N2CCOCC2)cc1 (stereo not given)	none
O=C(Cn1c(C(F)(F)F)nc2ccccc21)N/N=C/c1ccco1	none
Cc1nc2ccc(NC(=O)c3ccc(Cl)c(S(=O)(=O)N(C)c4ccccc4)c3)cc2s1	HT1080 IDH1KD tx inconclusive, TDP1 cell CPT 13µM, HT1080NT lethal inconclusive, TDP1 cell noCPT 3.3µM
CCCSc1nc(-c2ccc(OC)cc2)cc(-c2ccccc2OC)c1C#N	TDP1 cell CPT inconclusive, TDP1 cell noCPT 18µM (no result: HT1080 IDH1KD tx, IL1B secr inh, HT1080NT lethal)
CCOC(=O)c1ccccc1NC(=O)CN(c1ccccc1OCC)S(C)(=O)=O	TDP1 cell CPT inconclusive, TDP1 cell noCPT inconclusive
CCCC1OC(c2ccco2)OCC1CC (stereo not given)	none
Cc1c(Cl)cccc1NC(=O)Nc1ccc2snnc2c1	TDP1 cell CPT 15µM, TDP1 cell noCPT 18µM (no result: HT1080 IDH1KD tx, IL1B secr inh, HT1080NT lethal)
O=C(NC1CCCC1)c1ccc2c(=O)n(Cc3ccccc3)c(SCc3ccc([N+](=O)[O-])cc3)nc2c1	TDP1 cell CPT inconclusive (no result: HT1080 IDH1KD tx, IL1B secr inh, HT1080NT lethal)
O=C(Oc1ccc(Cl)c2cccnc12)N1CCOCC1	none
N#Cc1ccc(COC(=O)CCc2c[nH]c3ccccc23)cc1	none
COc1ccccc1CNS(=O)(=O)c1c(C)noc1C	none
CC(C)C1C(=O)N(Cc2cn(CC3CCCCC3)nn2)CCS(=O)(=O)N1Cc1ccc(-c2ccc(Cl)nc2)cc1 (stereo not given)	HT1080 IDH1KD tx inconclusive, IL1B secr inh inconclusive, TDP1 cell CPT 14.6µM, HT1080NT lethal inconclusive, TDP1 cell noCPT 10.3µM
COc1ccc(C(=O)N(C)[C@H]2C[C@H]3c4[nH]c5ccccc5c4CCN3C(=O)[C@H]2CO)cc1	TDP1 cell noCPT inconclusive
N#CC1=C(N)SC(N)=C(C#N)C1c1cccc(Oc2ccccc2)c1	HT1080 IDH1KD tx inconclusive, TDP1 cell CPT inconclusive, HT1080NT lethal inconclusive, TDP1 cell noCPT inconclusive
Cc1cc(C)c2c(=O)c3c(oc2c1)C(=O)N(Cc1ccc(F)cc1)C3c1cccc(O)c1 (stereo not given)	TDP1 cell CPT 23µM, TDP1 cell noCPT 12µM (no result: HT1080 IDH1KD tx, IL1B secr inh, HT1080NT lethal)
O=C(Nc1ccccn1)c1cccc(S(=O)(=O)N2CCc3ccccc3C2)c1	IL1B secr inh -56, TDP1 cell noCPT inconclusive
O=c1ccc(-c2ccc(S(=O)(=O)Nc3ccc(F)cc3)s2)n[nH]1	TDP1 cell CPT inconclusive
Cc1cccc(N2C(=O)CSC23C(=O)N(Cc2cccc(C(F)(F)F)c2)c2ccccc23)c1 (stereo not given)	TDP1 cell CPT 18µM, TDP1 cell noCPT 16µM (no result: HT1080 IDH1KD tx, IL1B secr inh, HT1080NT lethal)
CN(Cc1ccc(Cl)s1)C(=O)CCl	HT1080 IDH1KD tx 8.2µM, IL1B secr inh -106.5, TDP1 cell CPT 3.26µM, HT1080NT lethal 20.6µM, TDP1 cell noCPT 1.84µM
COC(=O)[C@@]12CCCCN1[C@H](c1ccc(-c3ccc(OC)cc3)cc1)[C@@H]1C(=O)N(C)C(=O)[C@@H]12	TDP1 cell CPT 20.6µM, TDP1 cell noCPT 20.6µM
COc1ccccc1N/C(=N/S(=O)(=O)c1ccc(C)cc1)c1ccccc1	TDP1 cell CPT inconclusive, TDP1 cell noCPT 18µM
C[C@H]1CN=C(N(C)C)N1CC1CCC(C(C)(C)C)CC1 (stereo not given in full)	HT1080 IDH1KD tx inconclusive, TDP1 cell CPT 13µM, HT1080NT lethal inconclusive, TDP1 cell noCPT 12µM
Cc1cccc(C)c1NC(=O)CN(C)S(=O)(=O)c1ccc2[nH]c3c(c2c1)CCCC3	TDP1 cell CPT inconclusive, TDP1 cell noCPT 20.6µM (no result: HT1080 IDH1KD tx, IL1B secr inh, HT1080NT lethal)
CC(C)[C@H]1COCCS(=O)(=O)N1Cc1ccccc1-c1ccc(C(C)(C)C)cc1	TDP1 cell CPT inconclusive, TDP1 cell noCPT inconclusive
CN(C)c1ccc(NC(=O)c2ccc(COc3cccc(Cl)c3)o2)cc1	TDP1 cell CPT 21µM, TDP1 cell noCPT inconclusive
COc1ccc(CCN2CC(C(=O)NCc3nc(C)c(C)s3)CCC2=O)cc1 (stereo not given)	none
CCn1c2ccccc2c2cc(NC(=O)C(C)C)ccc21	TDP1 cell CPT inconclusive, TDP1 cell noCPT 25.9µM
CCOC(=O)c1[nH]c2ccccc2c1NC(=O)c1ccccc1OC	TDP1 cell CPT 23µM, TDP1 cell noCPT 15µM (no result: HT1080 IDH1KD tx, IL1B secr inh, HT1080NT lethal)
O=C(CC(=O)c1ccccc1)Nc1cccnc1Cl	none
Cc1ccnc(NC(=O)CCC2CCCCC2)c1	none
CCOC(=O)C1(Cc2ccccc2C)CCCN(C(=O)c2sccc2C)C1 (stereo not given)	TDP1 cell CPT 18µM, TDP1 cell noCPT inconclusive
O=C(N/N=C/c1c(O)n(Cc2ccccc2)c(=O)c2ccccc12)c1cccnc1	HT1080 IDH1KD tx 15µM, TDP1 cell CPT inconclusive, HT1080NT lethal 13µM, TDP1 cell noCPT 9.2µM
O=C(Nc1cccc(-c2csc(Nc3cccc(C(F)(F)F)c3)n2)c1)c1cc([N+](=O)[O-])cc(C(F)(F)F)c1	TDP1 cell CPT 7.31µM, TDP1 cell noCPT 5.8µM
Cc1cc(C)nc(SCc2nnc(SCC(=O)O)n2-c2ccccc2)n1	none
COc1cccc(C(=O)CSc2nnc(-c3cc(OC)c(OC)c(OC)c3)o2)c1	TDP1 cell CPT inconclusive, TDP1 cell noCPT 21µM
O=C(c1ccc2ccccc2c1)C1CCCN(S(=O)(=O)c2cccnc2)C1 (stereo not given)	IL1B secr inh inconclusive, TDP1 cell CPT 23µM, TDP1 cell noCPT 21µM
